Measured values: PubChem BioAssay
Calls of active or inactive are those of the source. Unless noted, how the calls were made is not given here.

Tests used:
[1] = tested on: Wnt5a (protein binding on small-molecule microarray); assay: Wnt5a binders on small-molecule microarray, primary screen, biophysical, 635/667 nm fluorescence (AID 1142); conditions: 635 nm fluorescence, higher = more signal;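 further: fluorescence read at 667 nm with signal to noise per printed feature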
[2] = cell viability in Huh7 cells, primary screen, cytotoxicity control for HCV replication inhibitor project, CellTiter-Glo luminescence, basal, 48 h (AID 1143); conditions: Huh7 HCV replicon, higher = more signal, called active from +8 up or from −8 down;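 further: Huh7 hepatoma cells carrying a hepatitis C replication reporter with no stimulus; test concentration not given here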
[3] = P. aeruginosa biofilm formation inhibitors, primary screen, PAO1 strain, BacTiter-Glo luminescence, LB-PBS (AID 1144); conditions: 12 h, higher = more signal
[4] = CREB reporter modulators without forskolin, primary screen, cell-based, PC12, CRE-LacZ reporter, unstimulated (AID 1145); conditions: no forskolin, luminescence, 4.5 h, higher = more signal, called active from +8 up or from −8 down
[5] = CREB reporter modulators under forskolin, primary screen, cell-based, PC12, CRE-LacZ reporter, forskolin-stimulated (AID 1146); conditions: luminescence, 4.5 h, higher = more signal, called active from +8 up or from −8 down;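 further: PC12 cells with 6xCRE LacZ reporter stimulated by forskolin 10 µM; beta-galactosidase reporter signal reflecting CREB driven transcription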
[6] = target: Streptavidin (Streptomyces avidinii) (UniProt P22629); assay: streptavidin binders on small-molecule microarray, primary screen, artefact control for SMM compound annotation, biophysical, 635/667 nm fluorescence (AID 1147); conditions: streptavidin binding, higher = more signal;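 further: signal reflects streptavidin binding to arrayed compounds as a control protein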
[7] = small-molecule binders of probe aInhba, primary screen, biochemical, small-molecule microarray, 635/667 nm fluorescence (AID 1148); conditions: higher = more signal;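 further: score merges 667nm spot fluorescence with signal-to-noise for antibody binding to printed compounds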
Torsin-1A (Homo sapiens) [8] = target: Torsin-1A (Homo sapiens) (UniProt O14656); assay: torsin A binders from cell lysate, primary screen, small-molecule microarray, wild-type, 635/667 nm (AID 1149); conditions: COS7 hTOR1A-WT lysate, 635 nm fluorescence, higher = more signal
Torsin-1A (Homo sapiens) [9] = target: Torsin-1A (Homo sapiens) (UniProt O14656); assay: small-molecule binders of mutant TOR1A in lysate, primary screen, cell lysate, small-molecule microarray, COS7 lysate, 635/667 nm fluorescence (AID 1150); conditions: COS7 hTOR1A mutant lysate, 635 nm fluorescence, higher = more signal;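 further: score pools 667 nm emission and signal to noise measuring lysate protein binding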
[10] = tested on: Sonic hedgehog protein (Shh); assay: small-molecule binders of Shh protein, primary screen, biochemical, small-molecule microarray, 635/667 nm fluorescence (AID 1151); conditions: small-molecule microarray binding, 635 nm fluorescence; higher = more signal;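 further: Shh protein binding to compounds spotted on small-molecule microarray slides; score combines spot fluorescence intensity with signal-to-noise across triplicate slides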
[11] = E. coli DRC41 culture turbidity changes, primary screen, E. coli filamentation inducer project, strain DRC41, OD650, 48 h (AID 1152);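 further: E. coli MC1000 strain DRC41 lacking acrAB efflux pump and sulA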; conditions: E. coli DRC41 (acrAB sulA), higher = more signal, called active from +8 up or from −8 down
[12] = small-molecule binders of probe aLefty1, primary screen, biochemical, small-molecule microarray, 635/667 nm fluorescence (AID 1153); conditions: higher = more signal;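 further: score merges spot fluorescence with signal-to-noise ratio from the scanned slide images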
[13] = PSAC antagonists in infected red cells, primary screen, cell-based, P. falciparum Indochina, OD700, 1 h (AID 1154); conditions: P. falciparum Indochina infected RBC osmotic lysis, higher = more signal, called active from +8 up or from −8 down
[14] = PSAC antagonists in infected red cells, primary screen, cell-based, P. falciparum Indochina, OD700, 2 h (AID 1155);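 further: lysis reports solute entry through the parasite surface anion channel PSAC; channel blockers reduce lysis of infected cells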; conditions: P. falciparum Indochina infected erythrocytes, osmotic lysis OD700; higher = more signal, called active from +8 up or from −8 down
[15] = osmotic lysis modulators in infected erythrocytes, primary screen, PSAC antagonist project, cell-based, P. falciparum Indochina, OD700, 3 h (AID 1156); conditions: higher = more signal, called active from +8 up or from −8 down
[16] = PSAC antagonists in infected red cells, primary screen, cell-based, P. falciparum Indochina, OD700, 18 h (AID 1157); conditions: P. falciparum Indochina infected erythrocytes, osmotic lysis OD700, 18 h; higher = more signal, called active from +8 up or from −8 down
[17] = modulators of S6 phosphorylation in cells, primary screen, cell-based, A549, cytoblot, luminescence, serum-stimulated (AID 1158); conditions: A549 phospho-S6 cytoblot, 5 h, higher = more signal;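 further: serum-stimulated A549 lung adenocarcinoma cells; signal is phosphorylated S6 detected by cytoblot immunostaining with HRP secondary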
[18] = target: NADPH oxidase 2 (Homo sapiens) (UniProt P04839); assay: NOX2-dependent H2O2 signal modulators, primary screen, NOX inhibitor project, cell-based, HEK293-NOX2, PMA-stimulated, Amplex Red fluorescence (AID 1159); conditions: 45 min, higher = more signal, called active from +8 up or from −8 down; further: test concentration not given here
[19] = target: NADPH oxidase 4 (Homo sapiens) (UniProt Q9NPH5); assay: NOX4-dependent H2O2 signal modulators, primary screen, NOX inhibitor project, cell-based, HEK293-NOX4, tetracycline-induced, Amplex Red fluorescence (AID 1160); conditions: 45 min, higher = more signal, called active from +8 up or from −8 down
[20] = target: NADPH oxidase 5 (Homo sapiens) (UniProt Q96PH1); assay: NOX5-dependent H2O2 signal modulators, primary screen, NOX inhibitor project, cell-based, HEK293-NOX5, Amplex Red fluorescence (AID 1161); conditions: HEK293-NOX5, ionomycin, 45 min, higher = more signal
Chain of NADPH oxidase 5 (Homo sapiens) (Q96PH1 whole entry, looked up): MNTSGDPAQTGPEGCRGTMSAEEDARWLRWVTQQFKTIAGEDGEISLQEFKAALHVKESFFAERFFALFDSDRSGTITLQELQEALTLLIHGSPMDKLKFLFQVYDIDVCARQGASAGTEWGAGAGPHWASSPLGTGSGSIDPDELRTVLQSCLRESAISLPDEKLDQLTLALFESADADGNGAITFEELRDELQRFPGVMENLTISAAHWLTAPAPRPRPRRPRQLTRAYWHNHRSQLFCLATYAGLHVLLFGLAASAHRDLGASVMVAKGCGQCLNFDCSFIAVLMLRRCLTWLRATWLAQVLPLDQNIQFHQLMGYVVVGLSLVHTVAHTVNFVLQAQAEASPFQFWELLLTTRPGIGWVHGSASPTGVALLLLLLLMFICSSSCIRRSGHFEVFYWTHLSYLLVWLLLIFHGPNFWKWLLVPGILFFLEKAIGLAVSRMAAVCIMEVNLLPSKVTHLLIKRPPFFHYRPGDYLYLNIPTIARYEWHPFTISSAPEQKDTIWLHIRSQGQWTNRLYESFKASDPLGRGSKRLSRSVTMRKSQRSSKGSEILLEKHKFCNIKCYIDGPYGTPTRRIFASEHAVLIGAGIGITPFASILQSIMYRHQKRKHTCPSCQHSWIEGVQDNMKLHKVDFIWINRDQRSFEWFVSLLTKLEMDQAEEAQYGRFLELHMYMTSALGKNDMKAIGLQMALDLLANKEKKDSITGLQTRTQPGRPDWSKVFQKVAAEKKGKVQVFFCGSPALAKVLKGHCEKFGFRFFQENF

Chain of NADPH oxidase 4 (Homo sapiens) (Q9NPH5 whole entry, looked up): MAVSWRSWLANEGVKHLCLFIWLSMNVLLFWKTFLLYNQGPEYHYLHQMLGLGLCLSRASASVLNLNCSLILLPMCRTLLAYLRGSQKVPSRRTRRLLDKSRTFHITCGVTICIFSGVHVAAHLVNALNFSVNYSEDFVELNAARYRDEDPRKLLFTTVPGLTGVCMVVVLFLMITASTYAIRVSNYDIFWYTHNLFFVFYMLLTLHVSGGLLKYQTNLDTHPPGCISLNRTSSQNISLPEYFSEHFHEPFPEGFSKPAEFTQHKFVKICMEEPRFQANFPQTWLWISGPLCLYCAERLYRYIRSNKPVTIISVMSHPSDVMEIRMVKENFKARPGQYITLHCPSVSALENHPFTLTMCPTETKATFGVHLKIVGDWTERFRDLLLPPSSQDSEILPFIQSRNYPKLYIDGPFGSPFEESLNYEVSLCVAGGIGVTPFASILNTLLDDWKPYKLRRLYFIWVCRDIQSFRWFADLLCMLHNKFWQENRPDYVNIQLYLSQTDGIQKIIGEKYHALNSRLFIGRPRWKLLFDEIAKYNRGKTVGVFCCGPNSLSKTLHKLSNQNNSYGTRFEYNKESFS
Chain of Torsin-1A (Homo sapiens) (O14656 whole entry, looked up): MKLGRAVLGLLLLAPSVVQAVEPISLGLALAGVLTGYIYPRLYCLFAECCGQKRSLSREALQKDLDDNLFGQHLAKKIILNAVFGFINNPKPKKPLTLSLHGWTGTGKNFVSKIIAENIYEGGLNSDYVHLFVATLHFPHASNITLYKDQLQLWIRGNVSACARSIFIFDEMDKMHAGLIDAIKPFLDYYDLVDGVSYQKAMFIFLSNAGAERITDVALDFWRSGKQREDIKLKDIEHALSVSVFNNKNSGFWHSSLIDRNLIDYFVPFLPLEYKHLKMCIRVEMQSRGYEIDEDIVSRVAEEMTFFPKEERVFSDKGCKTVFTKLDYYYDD
Chain of Streptavidin (Streptomyces avidinii) (P22629 whole entry, looked up): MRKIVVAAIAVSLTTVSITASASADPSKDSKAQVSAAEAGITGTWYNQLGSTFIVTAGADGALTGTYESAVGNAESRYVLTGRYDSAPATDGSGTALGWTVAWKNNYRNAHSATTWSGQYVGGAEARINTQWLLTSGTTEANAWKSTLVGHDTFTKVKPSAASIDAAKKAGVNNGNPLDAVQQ
Chain of NADPH oxidase 2 (Homo sapiens) (P04839 whole entry, looked up): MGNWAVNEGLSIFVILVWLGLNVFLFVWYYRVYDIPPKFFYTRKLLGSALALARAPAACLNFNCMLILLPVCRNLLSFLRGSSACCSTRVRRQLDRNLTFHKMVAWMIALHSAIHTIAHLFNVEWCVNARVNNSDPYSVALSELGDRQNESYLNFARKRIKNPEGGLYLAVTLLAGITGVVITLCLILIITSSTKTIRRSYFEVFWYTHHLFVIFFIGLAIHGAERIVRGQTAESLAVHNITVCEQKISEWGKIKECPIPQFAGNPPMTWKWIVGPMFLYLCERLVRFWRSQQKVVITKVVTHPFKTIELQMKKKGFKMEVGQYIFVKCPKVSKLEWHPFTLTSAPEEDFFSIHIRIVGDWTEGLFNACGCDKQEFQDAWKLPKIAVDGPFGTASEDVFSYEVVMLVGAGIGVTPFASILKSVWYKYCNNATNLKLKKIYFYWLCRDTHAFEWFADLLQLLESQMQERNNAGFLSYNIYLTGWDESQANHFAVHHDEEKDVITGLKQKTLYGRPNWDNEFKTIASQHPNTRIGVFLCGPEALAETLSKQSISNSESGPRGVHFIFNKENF

| Structure (SMILES) | composite z-score [1] | z-score [2] | z-score [3] | z-score [4] | z-score [5] | composite z-score [6] | composite z-score [7] | composite z-score (Torsin-1A (Homo sapiens) [8]) | composite z-score (Torsin-1A (Homo sapiens) [9]) | composite z-score [10] | z-score [11] | composite z-score [12] | z-score [13] | z-score [14] | z-score [15] | z-score [16] | z-score [17] | z-score [18] | z-score [19] | z-score [20] |
| --- | --- | --- | --- | --- | --- | --- | --- | --- | --- | --- | --- | --- | --- | --- | --- | --- | --- | --- | --- | --- |
| CCCCC(=C=CC[C@@H](O)c1cccc(OCCO)c1)C[C@@H](O)c1ccccn1 | 0.252 | -0.19 (inactive) | -1.15 (inactive) | -0.102 (inactive) | 0.786 (inactive) | 1.5 | -0.0331 | 1.67 | 0.416 | 1.86 | 0.158 (inactive) | -0.147 | 14 (active) | 1.33 (inactive) | 0.375 (inactive) | 0.504 (inactive) | -0.0848 | -1.68 (inactive) | -0.544 (inactive) | -1.46 |
| OCCCC1=CC(C2CC2)N(Cc2cccc(OC(F)(F)F)c2)CC1 (stereo not given) | -0.416 | -0.28 (inactive) | 0.129 (inactive) | 0.0882 (inactive) | 0.0103 (inactive) | -0.753 | -0.213 | -0.176 | -0.773 | 1 | -0.469 (inactive) | -0.0813 | 1.82 (inactive) | 0.539 (inactive) | 0.982 (inactive) | 0.675 (inactive) | 0.473 | -1.2 (inactive) | -0.822 (inactive) | -1.48 |
| CCCCN1CC=CC23O[C@@H]4/C=C\CCCOC(=O)C4[C@H]2C(=O)N(CCCCCO)[C@@H]3C1=O (stereo not given in full) | 0.0311 | -0.103 (inactive) | 0.0433 (inactive) | 0.333 (inactive) | -0.391 (inactive) | -1.43 | -0.211 | -0.0808 | 0.777 | -0.695 | -0.852 (inactive) | -0.328 | 0.896 (inactive) | 0.481 (inactive) | -0.765 (inactive) | 0.0625 (inactive) | -0.782 | 1.07 (inactive) | -0.18 (inactive) | 1.74 |
| COC(=O)[C@@]1(Cc2ccc(OC)cc2)[C@H]2c3cc(C(=O)N4CCCC4)n(Cc4nc5ccccc5[nH]4)c3C[C@H]2CN1C(=O)c1ccccc1 | 0.704 | -2 (inactive) | 0.848 (inactive) | -0.182 (inactive) | 0.147 (inactive) | 1.78 | 0.802 | 0.0984 | 1.7 | -0.245 | -0.945 (inactive) | 0.388 | 6.92 (inactive) | 1.2 (inactive) | 2.04 (inactive) | 1.03 (inactive) | -0.0242 | -0.034 (inactive) | -0.0265 (inactive) | -3.27 |
| O=C1OCCC=C[C@H]2OC34C=CCN(CCN5CCOCC5)C(=O)[C@H]3N(CCCCCO)C(=O)[C@@H]4C12 (stereo not given in full) | -0.135 | 0.201 (inactive) | -0.199 (inactive) | 1.14 (inactive) | 0.25 (inactive) | 1.38 | -0.253 | 1.14 | 1.52 | 0.139 | 0.725 (inactive) | -0.103 | 2.61 (inactive) | 0.535 (inactive) | 2.32 (inactive) | 0.305 (inactive) | -0.0483 | 0.855 (inactive) | 0.393 (inactive) | 1.85 |
| [N-]=[N+]=Nc1ccccc1[C@H]1OC(c2ccc(OCCCO)cc2)=N[C@@]1(CCS(=O)(=O)c1ccccc1)C(=O)NCc1ccccc1 | 0.768 | -2.65 (inactive) | 0.0905 (inactive) | 1.26 (inactive) | -0.504 (inactive) | 1.47 | 0.204 | 0.503 | 0.786 | 0.0239 | -0.795 (inactive) | 0.373 | 28.1 (active) | 27.8 (active) | 1.64 (inactive) | 1.92 (inactive) | -0.234 | 0.443 (inactive) | 0.184 (inactive) | -0.852 |
| CN(C)CCCCNC(=O)[C@@H]1C[C@@H]2C(=O)N[C@@H](CCCCN)C(=O)N2[C@@H]1c1ccc(O)cc1 | 0.0291 | -0.151 (inactive) | -0.0779 (inactive) | 0.281 (inactive) | -0.773 (inactive) | 0.98 | -0.0403 | 0.584 | 0.435 | 1.23 | 0.928 (inactive) | 0.129 | 1.93 (inactive) | 1.43 (inactive) | -0.079 (inactive) | 1.16 (inactive) | 0.297 | 1.42 (inactive) | 1.28 (inactive) | 0.81 |
| CC1CC/C=C\[C@H]2OC34C=CCN(c5ccc6ccccc6c5)C(=O)[C@H]3N(CCO)C(=O)[C@@H]4C2C(=O)O1 (stereo not given in full) | 0.451 | -0.929 (inactive) | 0.282 (inactive) | -0.35 (inactive) | 0.289 (inactive) | -0.818 | 0.0301 | -1.34 | 0.652 | 0.0032 | -0.0648 (inactive) | 0.552 | 3.56 (inactive) | 0.531 (inactive) | 0.15 (inactive) | 0.357 (inactive) | 0.21 | 1.43 (inactive) | 1.04 (inactive) | 2.4 |
| O=C1O[C@H](c2ccccc2)[C@H](c2ccccc2)N2[C@H]1[C@@H](C(=O)N1CCN(c3ncccn3)CC1)[C@]1(C(=O)Nc3ccc(C#CC4=CCCCC4)cc31)[C@H]2c1ccccc1OCCO | 0.406 | -3.34 (inactive) | -0.869 (inactive) | -0.581 (inactive) | -0.111 (inactive) | 0.895 | 0.772 | 0.0637 | 0.0096 | 1.79 | -0.544 (inactive) | 1.52 | 1.45 (inactive) | 0.746 (inactive) | 0.774 (inactive) | 1.03 (inactive) | -0.187 | 1.46 (inactive) | 0.867 (inactive) | 1.01 |
